# Results from the supplement of paper PMC13380429.
# Unmarked numbers belong to inactive results.
# Test system: Vero E6 infected with SARS-CoV-2
# Assay: inhibition of SARS-CoV-2 cytopathic effect; higher = more antiviral protection, active = above 15
# Conditions: 48 h
SMILES,inhibition of SARS-CoV-2 cytopathic effect (1 nM),inhibition of SARS-CoV-2 cytopathic effect (8.33 nM),inhibition of SARS-CoV-2 cytopathic effect (100 nM),inhibition of SARS-CoV-2 cytopathic effect (833.33 nM),inhibition of SARS-CoV-2 cytopathic effect (10000 nM)
CCOC(=O)[C@H](CCc1ccccc1)N[C@H]1CCc2ccccc2N(CC(=O)O)C1=O [benazepril],2.45%,4.14%,3.52%,-1.12%,1.56%
O=C(O)c1cccnc1Nc1cccc(C(F)(F)F)c1 [niflumic-acid],1.14%,2.42%,-0.03%,1.51%,1.54%
CCCCC/C=C\C/C=C\C/C=C\CCCCC(=O)O [gamma-linolenic-acid],-0.6%,-2.39%,-2.33%,-1.24%,-1.03%
Cc1cc(NC(=O)NCCN2CCC(O)(Cc3ccccc3)CC2)c2ccccc2n1 [palosuran],-0.45%,0.24%,0.95%,2.2%,1.86%
Cc1cc(NCCO)nc(-c2ccc(Br)cc2)n1,1.81%,-1.79%,-0.15%,0.73%,-2.57%
COc1ccc(CCCO[C@@H](Cn2ccnc2)c2ccc(OC)cc2)cc1,-4.38%,-5.95%,-10.2%,-1.69%,0.39%
COc1ccccc1Oc1c(NS(=O)(=O)c2ccc(C)cn2)nc(-c2ccncc2)nc1OC,1.47%,2.09%,1.19%,2.9%,-4.64%
CC(C)C[C@H](NC(=O)N1CCCCCC1)C(=O)N[C@H](Cc1cn(C)c2ccccc12)C(=O)N[C@H](Cc1ccccn1)C(=O)O,-0.85%,2.47%,0.97%,-2.82%,2.44%
NCC1OC(C23CC4CC(CC(C4)C2)C3)Cc2c1ccc(O)c2O (stereo not given),0.67%,0.56%,2.31%,1.57%,-6.39%
CN(CCCN1c2ccccc2CCc2ccccc21)CC(=O)c1ccc(Cl)cc1 [lofepramine],2.35%,-0.58%,1.56%,2.86%,0.69%
COc1cc(Nc2c(C#N)cnc3cc(OCCCN4CCN(C)CC4)c(OC)cc23)c(Cl)cc1Cl [bosutinib],0.33%,-1.8%,-1.97%,-8.27%,-7.97%
Cc1ncc[nH]1 [2-methylimidazole],-0.11%,1.86%,0.89%,-3.06%,0.33%
CC(C)(N)C(=O)N[C@H](COCc1ccccc1)C(=O)N1CCC2(CC1)CN(S(C)(=O)=O)c1ccccc12 [ibutamoren],1.85%,2.84%,0.93%,4.99%,2.99%
O=C(Nc1nc(-c2cc(Cl)cs2)c(N2CCN(C3CCCCC3)CC2)s1)c1cnc(N2CCC(C(=O)O)CC2)c(Cl)c1 [avatrombopag],2.06%,0.14%,0.09%,-3.82%,-0.97%
CC(=O)N1CCN(c2ccc(OC[C@@H]3CO[C@@](Cn4ccnc4)(c4ccc(Cl)cc4Cl)O3)cc2)CC1 (racemic) [ketoconazole],-0.87%,-0.69%,-1.88%,0.35%,1.61%
CC[C@H](C)[C@H](NC(=O)[C@H](Cc1ccc(O)cc1)NC(=O)[C@@H](NC(=O)[C@H](CCCNC(=N)N)NC(=O)[C@@H](N)CC(=O)O)C(C)C)C(=O)N[C@@H](Cc1c[nH]cn1)C(=O)N1CCC[C@H]1C(=O)O,-1.39%,1.3%,0.18%,-0.77%,2.67%
O=C(Cc1ccc(-c2ccccc2)cc1)Nc1ccccn1 [difenpiramide],2.42%,3.03%,-1.56%,6.97%,14.8%
O=c1[nH]c2ccccc2n1C1CCN(CCOc2ccccc2)CC1 [oxiperomide],-1.51%,-1.1%,-2.1%,-0.51%,2.21%

SMILES,inhibition of SARS-CoV-2 cytopathic effect (1 nM),inhibition of SARS-CoV-2 cytopathic effect (8.33 nM),inhibition of SARS-CoV-2 cytopathic effect (100 nM),inhibition of SARS-CoV-2 cytopathic effect (833.33 nM),inhibition of SARS-CoV-2 cytopathic effect (10000 nM)
CC[N+](C)(CC)CC(=O)Nc1c(C)cccc1C [N-methyllidocaine-iodide],1.32%,2.44%,0.64%,1.63%,1.7%
CCCCC1C(=O)N(c2ccccc2)N(c2ccccc2)C1=O [phenylbutazone],-0.14%,0.89%,0.31%,0.4%,0.88%
O=C(O)[C@H]1CC[C@H](c2cc3cccnc3c(-c3cccc(F)c3)n2)CC1,-3.3%,-2.36%,-0.1%,0.23%,1.21%
Cc1ccc(-c2c(-c3nn(C)c4ncnc(N5CC[C@H](N6CCCCC6)C5)c34)cnn2C)cc1,-0.9%,-0.84%,0.89%,-2.4%,-0.65%
Cc1c(C(=O)NN2CCCCC2)nn(-c2ccc(Cl)cc2Cl)c1-c1ccc(Cl)cc1 [rimonabant],-1.86%,1.55%,-0.12%,0.01%,-3.44%
CCS(=O)(=O)Nc1ccc2c(c1)/C(=C(/Nc1ccc(CN3CCCCC3)cc1)c1ccccc1)C(=O)N2 [hesperadin],1.74%,3.12%,0.27%,-9.14%,-10.5%
CC(C)(O)c1ccccc1CC[C@@H](SCC1(CC(=O)O)CC1)c1cccc(/C=C/c2ccc3ccc(Cl)cc3n2)c1 [montelukast],0.18%,0.4%,-0.23%,-0.66%,-4.23%
CC1(C)CC[C@]2(C(=O)O)CC[C@]3(C)[C@H](C(=O)C=C4[C@@]5(C)C=C(C#N)C(=O)C(C)(C)[C@@H]5CC[C@]43C)[C@@H]2C1 [bardoxolone],-1.22%,-1.62%,2.92%,3.36%,28.9% (active)
CN1CCN2c3c(cccc31)[C@@H]1CN(CCCC(=O)c3ccc(F)cc3)CC[C@@H]12 [lumateperone],-2.67%,2.96%,2.88%,2.75%,2.86%
C[N+]1(C)CCCC(OC(=O)C(O)(c2ccccc2)c2ccccc2)C1 (stereo not given) [mepenzolate],-0.21%,-0.16%,-3.53%,0.26%,0.49%
Cc1c(CN(C)C(=O)/C=C/c2cnc3c(c2)CCC(=O)N3)oc2ccccc12,0.18%,-1.15%,1.59%,0.21%,-1.4%
COC(=O)C1=C(C)NC(C)=C(C(=O)OCCSc2ccccc2)[C@@H]1C,-2.31%,-3.84%,-2.77%,-0.76%,3.1%
Nc1nc(NC[C@H]2CC[C@H](CNS(=O)(=O)c3cccc4ccccc34)CC2)nc2ccccc12,-0.54%,-0.03%,0.19%,-0.88%,29.5% (active)
Cn1c2c(c3ccccc31)CCNCC2,3.79%,2.27%,-0.51%,0.96%,-0.01%
Cc1cc(NC(=O)C(c2ccccc2)N2CCCc3ccccc32)no1 (stereo not given),0.33%,-0.92%,1.85%,0.35%,3.91%
CCOC(=O)[C@@]1(CCCCCCOc2ccc(Cl)cc2)CO1 [etomoxir],-0.23%,-0.29%,1.79%,2.79%,-4.51%
C=CC(=O)Nc1ccc2ncnc(Nc3ccc(OCc4cccc(F)c4)c(Cl)c3)c2c1,-1.9%,1.55%,-0.97%,-0.61%,-3.89%
Fc1ccc(-c2cncc(CN3CCN(c4cccc5c4OCCO5)CC3)c2)cc1 [adoprazine],-1.19%,-1.15%,2.28%,1.56%,0.22%
